Source: PubChem BioAssay (NCI)
About 83,000 compounds went through this panel and 20% of them were active in at least one assay; those are over-represented in the sample as a whole.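 How to read the values: 0–100, growth inhibition (40 = 60% inhibited); 0, no net growth; -100 to 0, cell death (-40 = 40% of starting cells died; -100 = all dead).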 A number with no mark means an inactive call. Activity calls are given as the source filed them. Rule for the calls: active = growth percent below 10; inactive = the rest.

Assays:
Assay in all cases: NCI-60 one-dose screen, 48 h (100 = growth as untreated, 0 = no growth, -100 = all killed)
[1] = system: NCI-H23 lung; settings: 10 µM unless noted
[2] = system: NCI-H226 lung; settings: 10 µM unless noted
[3] = system: NCI-H322M lung; settings: 10 µM unless noted
[4] = system: NCI-H460 lung; settings: 10 µM unless noted
[5] = system: NCI-H522 lung; settings: 10 µM
[6] = system: A549/ATCC NSCLC; settings: 10 µM unless noted
[7] = system: 786-0 renal; settings: 10 µM unless noted
[8] = system: COLO 205 colon; settings: 10 µM unless noted
[9] = system: DU-145 prostate; settings: 10 µM unless noted
[10] = system: K-562 leukemia; settings: 10 µM unless noted
[11] = system: MALME-3M melanoma; settings: 10 µM unless noted
[12] = system: MDA-MB-231 breast; settings: 10 µM unless noted
[13] = system: SF-268 CNS; settings: 10 µM unless noted
[14] = system: SF-295 CNS; settings: 10 µM unless noted
[15] = system: SF-539 CNS; settings: 10 µM unless noted
[16] = system: UACC-257 melanoma; settings: 10 µM unless noted
[17] = system: M14 melanoma; settings: 10 µM unless noted
[18] = system: HOP-92 NSCLC; settings: 10 µM
[19] = system: RXF 393 renal; settings: 10 µM unless noted

| Compound | growth [1] | growth [2] | growth [3] | growth [4] | growth [5] | growth [6] | growth [7] | growth [8] | growth [9] | growth [10] | growth [11] | growth [12] | growth [13] | growth [14] | growth [15] | growth [16] | growth [17] | growth [18] | growth [19] |
| --- | --- | --- | --- | --- | --- | --- | --- | --- | --- | --- | --- | --- | --- | --- | --- | --- | --- | --- | --- |
| CCCCCCCCc1ccc(CCC(N)(CO)CO)cc1 | 68.9% | 94.3% | 3.56% (active) | 0.54% (active) | -51.7% (active) | 0.665% (active) | -44.2% (active) | -87.5% (active) | 3.12% (active) | -25.2% (active) | 26.2% | -24.1% (active) | 20.3% | 67.9% | 17.3% | 53.7% | 50% | – | – |
| COC(=O)/C=C/c1cc(O)c2oc(-c3ccc(O)c(O)c3)c(C(=O)OC)c2c1 | 30.4% | 18.2% | 48.7% | 29.1% | -0.902% (active) | 57.2% | 44.2% | – | 17.5% | – | 57.4% | 31.1% | 25.2% | -11.3% (active) | 2.83% (active) | 60.4% | 21% | 56.1% | – |
| COC(=O)c1ccc2[nH]c(O)c(C(=Nc3ccc(N(C)C(=O)CN4CCN(C)CC4)cc3)c3ccc(CCO)cc3)c2c1 | 57.1% | 57% | 66.5% | 74.6% | 33.3% | 95.4% | 44.2% | 18.1% | 80.4% | 8.34% (active) | 19% | 31.2% | 29.6% | 93.2% | 28% | 77.6% | 57.3% | – | 30% |
| CCOC(=O)CCCCCCCCC(=O)OCC | 96.3% | 103% | 97.6% | 108% | 105% | 107% | 106% | 108% | 108% | 101% | 94.4% | 111% | 97.3% | 103% | 112% | 101% | 114% | – | 112% |
| CCCCCCCCc1ccc(OCCOCC[N+](C)(C)CC)cc1 (tested in a mixture with another compound) | 26.8% | 56.5% | 94% | 39.9% | 3.68% (active) | 69.5% | 87.8% | -42.1% (active) | 64.5% | 22.8% | -19.9% (active) | 22.2% | 23% | 97.2% | 18.4% | 12.9% | 44.5% | – | 50.3% |
| CC1=C[C@@H]2c3c(c(O)c(O)c4oc5cc(O)cc(O)c5c(=O)c34)[C@@H](c3cc(O)c(O)c4oc5cc(O)cc(O)c5c(=O)c34)[C@@H]2C(C)(C)C1 | -20.3% (active) | 8.46% (active) | 16.9% | -28.3% (active) | -60.8% (active) | 9.43% (active) | -40.3% (active) | – | 20.7% | – | -10.3% (active) | -38.2% (active) | 3.54% (active) | -26.7% (active) | -5.82% (active) | 27% | -47% (active) | -15% (active) | – |
| O=C1OC(c2ccc(-c3ccccc3)cc2)=C/C1=C/c1c2ccccc2cc2ccccc12 | 99.4% | 78.5% | 113% | 94.5% | 109% | 25.8% | – | 101% | 121% | 93.3% | 113% | 98.5% | 95.9% | – | 110% | -47.9% (active) | 108% | 79.2% | – |
| O=C1/C(=C/c2ccc(Cl)cc2)CCC/C1=C\c1ccc(Cl)cc1 | 70.7% | 104% | 99.6% | 97.7% | 83% | 65.7% | 91.3% | 73.3% | 91.7% | 67.9% | 90.5% | 95.6% | 84.1% | 94.5% | 88.1% | 81.5% | 69.7% | – | 56.4% |
| CC(=O)OC1CC2C3CCC4C[C@@H](NC(=O)C=C(C)C)CC[C@]4(C)C3CC[C@]2(C)[C@H]1C(C)N(C)C (stereo not given in full) | 40.6% | 30.5% | -2.28% (active) | -39.9% (active) | 61.2% | 11.6% | – | -84% (active) | 31.6% | -37.5% (active) | -54% (active) | -36.1% (active) | -63% (active) | -37.6% (active) | -76.5% (active) | -58.4% (active) | -59.9% (active) | -36.2% (active) | -64.6% (active) |
